# Inconclusive results are not listed. Calls of active or inactive are those of the source. How the source made its calls, unless noted: active means hit-call score of the fitted dose curve at least 0.9, where 1 is the maximum; inactive means score below 0.9.
# Key:
# [1] = CCTE_Shafer_MEA_acute_AB: CCTE's Alamar Blue Assay for Cytotoxicity in the Neural Acute Assay, Shafer Lab (AID 2284069; active means hit-call score of the fitted dose curve at least 0.9, where 1 is the maximum;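 further: active compounds lower the viability signal compared with DMSO wells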)
# Procedure, shortened: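 Resazurin reduction (CellTiter Blue, 1:6 in fresh medium) read at ex 544/em 590 nm marks viability loss relative to DMSO. Cells: primary rat cortical neuron networks on microelectrode arrays, treated after baseline recording at 13 or 15 days in vitro.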
# [2] = CCTE_Shafer_MEA_dev_network_spike_duration_std: CCTE's Neural Network Formation Assay for Standard Deviation of Network Spike Duration, Shafer Lab (AID 2284052);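 further: hits are decreases in network spike duration SD versus DMSO vehicle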
# Procedure, shortened: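 Network spike duration variability was collapsed across recordings on days 5, 7, 9 and 12 by trapezoidal area-under-curve and fitted downward against DMSO. Cultures were rat cortical neurons on PEI-coated MEA plates, dosed continuously from plating, refed with compound DIV 5/9.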
# [3] = CCTE_Shafer_MEA_dev_per_network_spike_spike_number_mean: CCTE's Neural Network Formation Assay for Mean Number of Spikes in a Network Spike, Shafer Lab (AID 2284053);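 on AC50: fitted as decrease in spikes per network spike relative to DMSO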
# Procedure, shortened: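 Mean spike count within each network spike, taken in a 0.05 s window at its peak, was recorded on days 5, 7, 9 and 12 and integrated as trapezoidal area under the curve. Rat cortical cultures on MEA plates received continuous compound from day 0, refreshed at medium changes on DIV 5 and 9.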
# [4] = CCTE_Shafer_MEA_dev_per_network_spike_spike_percent: CCTE's Neural Network Formation Assay for Percent of Spikes in a Network Spike, Shafer Lab (AID 2284054)
# Procedure, shortened: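 Rat primary cortical neurons were grown on 48-well MEA plates (16 electrodes/well), exposed from plating day 0 through day 12, with treatment renewed on DIV 5 and 9. Percent of spikes within 0.05 s network-spike peaks was measured, summarised as AUC across days 5, 7, 9, 12.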
# [5] = CCTE_Shafer_MEA_dev_LDH: CCTE's Lactate Dehydrogenase Assay for Cytotoxicity in the Neural Network Formation Assay, Shafer Lab (AID 2284068; active means hit-call score of the fitted dose curve at least 0.9, where 1 is the maximum;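 further: exposure for twelve days from plating with re-dosing on DIV 5 and 9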)
# Procedure, shortened: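 Primary rat cortical neurons were cultured on PEI-coated MEA plates and exposed from plating through day 12, with compound renewed at medium changes on DIV 5 and 9. LDH activity was read spectrophotometrically; loss of signal versus DMSO indicates reduced viability.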
# [6] = CCTE_Shafer_MEA_dev_AB: CCTE's Alamar Blue Assay for Cytotoxicity in the Neural Network Formation Assay, Shafer Lab (AID 2284083; active means hit-call score of the fitted dose curve at least 0.9, where 1 is the maximum;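 further: resazurin reduction fluorescence as viability of cultured neurons; twelve days of exposure from plating with re-dosing on DIV 5 and 9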)
# Procedure, shortened: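 Resazurin fluorescence, relative to DMSO, gauges viability after twelve days of exposure that began at plating of rat cortical neurons (1.5 x 10^5 cells/well, 48-well MEA); treatment renewed with full medium exchange on DIV 5 and 9.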
# [7] = CCTE_Shafer_MEA_acute_LDH: CCTE's Lactate Dehydrogenase Assay for Cytotoxicity in the Neural Acute Assay, Shafer Lab (AID 2284086; active means hit-call score of the fitted dose curve at least 0.9, where 1 is the maximum;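 further: active means LDH release rises above DMSO vehicle level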)
# Procedure, shortened: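 Medium from rat cortical neuron MEA cultures sampled right after the 40 min compound-exposure recording; released LDH measured by absorbance at 490 nm. Analyzed as signal gain relative to DMSO.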
# [8] = UKN5_HCS_SBAD2_cell_viability: Viability Assessment in the University of Konstanz (UKN) Leist Lab Neurite Outgrowth Assay in human iPSC-derived immature Dorsal Root Ganglia Neurons (UKN5) (AID 2284056)
# Procedure, shortened: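 iPSC-derived immature peripheral neurons (SBAD2) seeded on Matrigel with CHIR99021, SU5402 and DAPT, dosed 1 h later for 24 h. Viability from Hoechst H-33342 and calcein-AM live staining, high-content imaging; bidirectional fit versus DMSO.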
# [9] = UKN5_HCS_SBAD2_neurite_outgrowth: University of Konstanz (UKN) Leist Lab Neurite Outgrowth Assay in human iPSC-derived immature Dorsal Root Ganglia Neurons (UKN5) (AID 2284070); details: actives raise or lower the signal
# Procedure, shortened: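 SBAD2 iPSC-derived immature peripheral neurons on Matrigel, 100.000 cells/cm2, medium with CHIR99021 (1.5 uM), SU5402 (5 uM), DAPT (5 uM); compound added 1 h post-seeding for 24 h. Calcein-AM neurite area by high-content imaging; Hoechst H-33342 viability; bidirectional fit vs DMSO.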
# DIO3 (gene 1735) = test: CCTE_GLTED_hDIO3: CCTE's human Deiodinase 3 (DIO3) Inhibition Assay, Great Lakes Toxicology and Ecology Division (GLTED) Lab (AID 2284055; active means hit-call score of the fitted dose curve at least 0.9, where 1 is the maximum;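 further: potency is for inhibition seen as loss of released iodide signal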)
# Procedure, shortened: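 Human DIO3 from an adenovirus expression system is incubated 3 h with test chemical. Released iodide is quantified by Sandell-Kolthoff absorbance, in triplicate plates. Loss of signal is fitted relative to DMSO.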
structure (smiles),measurement,setting,value
CN(C)C(=S)S,outcome,[1],inactive
OC(Cc1ccccc1Cl)(Cn1[nH]cnc1=S)C1(Cl)CC1 (centres undefined),outcome,[2],inactive
same,AC50,[3],23.6 µM (active)
same,AC50,[4],82.3 µM (active)
same,AC50,[5],73.5 µM (active)
same,AC50,[6],71.3 µM (active)
CC(C)(C)c1ccccc1O,outcome,[1],inactive
same,outcome,[7],inactive
CC(=O)C(F)(F)C(F)(F)F,outcome,[2],inactive
same,outcome,[3],inactive
same,outcome,[4],inactive
NC(=O)c1ccc(N)nc1,AC50,[2],7.69 µM (active)
same,AC50,[3],4.19 µM (active)
same,AC50,[4],6.23 µM (active)
same,AC50,[5],6.05 µM (active)
same,AC50,[6],8.53 µM (active)
O=C(Cc1ccccc1)OCCc1ccccc1,outcome,[7],inactive
Cc1cc(C(F)(C(F)(F)F)C(F)(F)F)ccc1NC(=O)c1cccc(I)c1C(=O)NC(C)(C)CS(C)(=O)=O,outcome,[2],inactive
same,AC50,[3],17.4 µM (active)
same,AC50,[4],20.9 µM (active)
same,AC50,[5],11.3 µM (active)
same,AC50,[6],4.32 µM (active)
same,outcome,[7],inactive
CC1(C)[C@H](C(=O)O[C@H](C#N)c2cccc(Oc3ccccc3)c2)[C@@H]1/C=C(\Cl)C(F)(F)F,outcome,[2],inactive
same,AC50,[3],12.9 µM (active)
same,AC50,[4],3.67 µM (active)
same,AC50,[5],22.7 µM (active)
same,AC50,[6],12.9 µM (active)
O=S(=O)(F)C(F)(F)C(F)(F)C(F)(F)C(F)(F)F,outcome,[2],inactive
same,outcome,[3],inactive
same,outcome,[4],inactive
same,outcome,[6],inactive
C=CCOC(F)(C(F)(F)F)C(F)(F)F,outcome,[2],inactive
same,outcome,[3],inactive
same,outcome,[4],inactive
C=CC(F)(C(F)(F)F)C(F)(F)C(F)(F)F (centres undefined),outcome,[2],inactive
same,outcome,[3],inactive
same,outcome,[4],inactive
same,outcome,[5],inactive
CNC(=O)CSP(=O)(OC)OC,outcome,[2],inactive
same,outcome,[3],inactive
same,outcome,[4],inactive
same,AC50,[8],20.9 µM (active)
same,outcome,[5],inactive
same,outcome,[9],inactive
N#CCC#N,AC50,DIO3 (gene 1735),58 µM (active)
CCOCn1c(-c2ccc(Cl)cc2)c(C#N)c(Br)c1C(F)(F)F,AC50,[2],1.64 µM (active)
same,AC50,[3],6.48 µM (active)
same,AC50,[4],10.8 µM (active)
same,AC50,[5],12.1 µM (active)
same,AC50,[6],20.4 µM (active)
CCCCOC(=O)COC(=O)c1ccccc1C(=O)OCCCC,outcome,[1],inactive
same,outcome,[7],inactive
N#Cc1cccnc1,outcome,[7],inactive
OCCCCO,outcome,[1],inactive
same,outcome,[7],inactive
FC(F)OCC(F)(F)C(F)(F)F,outcome,[2],inactive
same,outcome,[3],inactive
same,outcome,[4],inactive
Oc1ccc(Cc2ccc(O)cc2)cc1,outcome,[1],inactive
CC(=Cc1ccccc1)[N+](=O)[O-],AC50,DIO3 (gene 1735),64.6 µM (active)
CS(=O)(=O)c1ccc(C(=O)C2C(=O)CCCC2=O)c(Cl)c1COCC(F)(F)F,outcome,[2],inactive
same,outcome,[3],inactive
same,outcome,[4],inactive
same,outcome,[6],inactive
same,outcome,[7],inactive
O=C1c2ccccc2C(=O)C1C(=O)C(c1ccccc1)c1ccc(Cl)cc1 (centres undefined),AC50,DIO3 (gene 1735),68.5 µM (active)
CCCCCCCCCCCCc1cccc(S(=O)(=O)O)c1,AC50,DIO3 (gene 1735),38.1 µM (active)
same,outcome,[1],inactive
same,outcome,[7],inactive
Oc1cc(Cl)c(Cl)cc1Cl,outcome,[1],inactive
same,outcome,[7],inactive
Cc1ccccc1OP(=O)(Oc1ccccc1C)Oc1ccccc1C,outcome,[2],inactive
same,AC50,[3],20.3 µM (active)
same,AC50,[4],19.4 µM (active)
same,AC50,[5],20.2 µM (active)
same,AC50,[6],21.1 µM (active)
same,outcome,[7],inactive
CC(F)(F)CC(F)(F)F,outcome,[2],inactive
same,outcome,[3],inactive
same,outcome,[4],inactive
same,outcome,[6],inactive
O=[N+]([O-])c1ccc(Cl)c([N+](=O)[O-])c1,AC50,DIO3 (gene 1735),7.41 µM (active)
O=S1OC[C@@H]2[C@H](CO1)[C@]1(Cl)C(Cl)=C(Cl)[C@@]2(Cl)C1(Cl)Cl (some centres undefined),outcome,[8],inactive
same,outcome,[9],inactive
CC(C)[C@@H](Nc1ccc(C(F)(F)F)cc1Cl)C(=O)OC(C#N)c1cccc(Oc2ccccc2)c1 (some centres undefined),outcome,[2],inactive
same,outcome,[3],inactive
same,AC50,[4],14.5 µM (active)
same,AC50,[5],23.5 µM (active)
same,outcome,[1],inactive
same,AC50,[6],14.5 µM (active)
same,outcome,[7],inactive
Clc1cccc(Cl)c1Cl,outcome,[7],inactive
O=S1(=O)OC(c2cc(Br)c(O)c(Br)c2)(c2cc(Br)c(O)c(Br)c2)c2ccccc21,AC50,DIO3 (gene 1735),13 µM (active)

# — PubChem BioAssay (EPA / NIEHS)
